Each structure is given as a SMILES string. Several values for one entry are separate records, joined by “and”; a condition that tells them apart may be missing. Equal entries are not always repeated. About 970 (0.31%) of roughly 310,000 compounds were called active. Shown is part of a subset that was picked to be rich in actives. Unmarked numbers belong to inactive results.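 The calls were made as follows: active = every replicate shows inhibition above about 80%, whatever the replicate mean (limit read from the data); inconclusive = mean inhibition reaches the set limit but some replicate falls short; inactive = the rest.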

The assay is described as follows: growth inhibition of PfHsp90-expressing yeast, primary screen, antimalarial PfHsp90 inhibitor project, S. cerevisiae, BacTiter-Glo luminescence, single point, set 2 (AID 504621).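 Also: yeast relying on Plasmodium falciparum Hsp90 in place of its own; 0% = DMSO neutral controls and 100% = 20 µM radicicol positive controls.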 Particulars: BacTiter-Glo ATP, 48 h, at 9.4 µM, active compounds read high, yeast lacking PDR1 and PDR3 efflux regulators.
In general, inhibition refers to the change of the read-out against control, counted positive when it falls. Regarding `C#CCOCCOCCOCCNc1nc(N2CCOCC2)nc(N2CCN(C(=O)[C@H](Cc3ccc(O)cc3)n3cc(CCO)nn3)CC2)n1`, the inhibition was 2.07%.

`CC[C@@H]1Cc2cc(O)ccc2C2=C1c1ccc(O)cc1C[C@H]2CC`: the inhibition is 108% (active).

Turning to `COC(=O)c1ccc(COc2ccc(/C=C/C(=O)c3ccc(OC)c(CSCC(=O)O)c3)cc2OC)cc1`, the inhibition was 1.15%.

`COc1ccc(CCNC(=O)COc2cc(C)cc3oc(=O)c(C)c(C)c23)cc1OC`: the inhibition is -2.49%.

Regarding `COc1ccc(-c2nc3cc(C)ccn3c2NC2CCCCC2)cc1SC1CCCCC1`, the inhibition is 9.74%.

In the case of `COc1ccc(Cn2cc(CN3CCS(=O)(=O)N(Cc4ccc(-c5cccc(Cl)c5)cc4)C(C)C3=O)nn2)cc1` (stereo unspecified), the inhibition was -24.7%.

Turning to `O=C(Cn1c[n+](CC(=O)c2ccc([N+](=O)[O-])cc2)cn1)c1ccc([N+](=O)[O-])cc1`, the inhibition was -20.5% and -1.84%.

As to `Oc1[nH]c2ccccc2c1N=Nc1c(F)c(F)c(F)c(F)c1F`, the inhibition is -34.3%.

As for `N#CC1=C(N)Oc2cc(N)ccc2C1c1ccccc1` (stereo unspecified), the inhibition was -6.35%.

With `O=C(NCc1ccc2c(c1)OCO2)c1c(-c2ccsc2)sc2ccccc12`, the inhibition was 20.1%.

As for `O=[N+]([O-])c1ccc(C=NN=Cc2ccc([N+](=O)[O-])cc2)cc1`, the inhibition was -1.39%.

With `COc1ccc(CNCCCNCc2ccc(OC)c(OC)c2)cc1OC`, the inhibition is -32.5%.

`CC(CN1CCOCC1)OC(=O)c1ccc(Cl)cc1Cl` (stereo unspecified): the inhibition is -17.2%.

Take `Nc1ccc2c(c1)C(O)c1ccc(Cl)cc1-2` (stereo unspecified): the inhibition is -1.88%.

Turning to `Cc1ccc2c(O)c(Cc3ccccc3)c(=O)[nH]c2n1`, the inhibition is -3.48%.

With `COC1C(CO)OC(n2cnc3c(=S)nc(N)[nH]c32)C1O` (stereo unspecified), the inhibition is 24.5%.

As for `COc1cccc(/C=N/Nc2cc(C)nc(-c3ccccc3O)n2)c1O`, the inhibition was -15.4%.

With `C/C(=N\Nc1ccc(Cl)nn1)c1ccccc1O`, the inhibition was 2.56%.

With `O=S(=O)(Cc1ccc(Cl)cc1Cl)c1ccc(Cl)cc1`, the inhibition is -35.8%.

As to `CCCCCCCCCCOC(=O)Cn1c(COc2ccc(C)cc2)[n+](C)c2ccccc21`, the inhibition is 110% (active).

On to `CC(C)C[C@H]1CN([C@@H](CC(C)C)CN2CCC[C@@H]2CN2C(=O)C(=O)NC[C@@H]2Cc2ccccc2)C(=O)C(=O)N1CCc1ccccc1`, for which the inhibition is 1.81%.

As to `CCOC(=O)[C@H]1[C@H]2COc3ccc(Br)cc3[C@@H]2N2C(=O)CN(C)C(=O)[C@@]12C`, the inhibition is 3.33%.

With `COc1ccc(OCc2cn3c(C)cc(C)nc3n2)cc1`, the inhibition is -13.7%.

With `Cc1cccc(C)c1NC(=O)CN(C)C(=O)CCC(=O)c1ccccc1`, the inhibition was 3.14%.

As to `O=C(OC12CC3CC(CC(C3)C1)C2)c1ccc(NCc2cc(O)ccc2O)cc1`, the inhibition was 124% (active).

As for `COc1cc(/C=C/c2ccc(/C=C/c3cc(OC)c(OC)c(OC)c3)cc2)cc(OC)c1OC`, the inhibition was -3.68%.

`COc1ccc(CNCCCn2cnc3c(OCc4ccccc4)ncnc32)cc1`: the inhibition is 21.9%.

For the compound `COc1cccc2c1C(=O)c1c(O)c3c(c(O)c1C2=O)CC(O)(C(C)=NNC(=O)c1ccc(Cl)c(Cl)c1)CC3OC1CC(N)C(O)C(C)O1` (stereo unspecified), the inhibition was -3.52%.

With `COc1ccc2c(c1)c(=Cc1ccc(N(C)C)cc1)c1cc(-c3ccccc3)[n+](C)n12`, the inhibition was 114% (active).

As to `COc1ccc(/C=C/C(=O)c2cc(Br)ccc(=O)c2O)cc1`, the inhibition is 99.7% (active).

Take `C=CCOC(=O)N1CCC2CC1c1cc(-c3ccc(OC)cc3)ccc12` (stereo unspecified): the inhibition was -3.16%.

With `CC(C)c1ccc(C=NNc2ccc([N+](=O)[O-])cn2)cc1`, the inhibition was -14.5%.

For `CC(=O)Oc1ccc2c(c1)C(=O)c1ccccc1C2=O`, the inhibition is 6.15%.

As for `Cc1ccc(-c2csc(C(C#N)=C(O)CN3CCN(C(=O)c4ccco4)CC3)n2)cc1`, the inhibition was 4.72%.

As for `COc1ccc(S(=O)(=O)NC(C)C(=O)Nc2cccc([N+](=O)[O-])c2)cc1` (stereo unspecified), the inhibition is 4.61%.

In the case of `COc1ccc(C(=O)/C=C/c2ccc(OC3CSC3)cc2)cc1`, the inhibition was 12.6%.

Turning to `O=C(c1ccc(-c2ccccc2)cc1)C1CCCN(C(=O)c2cncs2)C1` (stereo unspecified), the inhibition is 90.2% (active).

As to `COc1ccc(/C=C2/CCCc3ccccc3C2=O)cc1`, the inhibition was 17.4%.

For `O=S1(=O)CCOC[C@H](Cc2ccccc2)N1Cc1ccccc1Br`, the inhibition is 10.2%.

Consider `Oc1c(Cl)cc(Cl)c(Cl)c1Cc1c(O)c(Cl)cc(Cl)c1Cl`, for which the inhibition was 108% (active).

Take `CC(=O)OCC1(O)CC23CCC4c5ccoc5CCC4(C)C2CCC1C3` (stereo unspecified): the inhibition was -29.4%.

Regarding `Cc1ccc2nc(-c3ccncc3)cc(C(=O)Nc3ccncc3)c2c1`, the inhibition is -8.61%.

On to `FC(F)(F)c1cnc(Oc2ccccc2-c2nnc(-c3ccc(Cl)cc3)o2)c(Cl)c1`, for which the inhibition is -8.43%.

Take `CCOC(=O)CCC(NC(=O)c1ccc(CNc2nc3cc(C(F)(F)F)ccc3nc2C(=O)OCC)cc1)C(=O)OCC` (stereo unspecified): the inhibition was -2.78%.

For the compound `O=C(NN=Cc1ccc([N+](=O)[O-])cc1)C1CC1`, the inhibition is -9.96%.

With `Oc1ccc(N=Nc2nccs2)c(O)c1`, the inhibition is 4.56%.

As to `CC(C)(C)OC(=O)N(Cc1ccccc1)Cc1ccc(OCc2cccc(NC(=O)c3ccccc3)c2)cc1`, the inhibition was 25%.

Regarding `COc1ccc(CC(=O)NC(C)c2ccc(Cl)c(Cl)c2)cc1S(=O)(=O)N1CCOCC1` (stereo unspecified), the inhibition was 15.2%.

As to `O=[N+]([O-])c1ccc(C=Nc2ccc(Cl)cc2Cl)s1`, the inhibition is 110% (active).

Consider `O=C(Nc1ccc(Cl)cc1)Nc1nnc(/C=C/c2ccccc2)s1`, for which the inhibition is 8.47%.

`CC(C)OC(=O)c1ccc(NCc2cc(O)ccc2O)cc1Cl`: the inhibition was 121% (active).

Turning to `CC(C)N(C(=O)[C@H]1C[C@H](CC(=O)NC(C)(C)C)C(=O)N2CCc3c([nH]c4ccc(Cl)cc34)[C@]12C)C(C)C`, the inhibition is 21.3%.

`CC(C)(C)OC(=O)N1CCC(C(=O)Nc2cccc(C(=O)NCCc3ccccc3)c2)CC1`: the inhibition is 5.32%.

Take `CCCN(CCC)S(=O)(=O)c1cc2c(cc1Br)CCN2C(=O)CC`: the inhibition was -17.7%.

As for `CCCCNC(=O)C(C)N(CCN(C)C)C(=O)CCCCCN1C(=O)NC(c2ccc(Cl)cc2)C(C(=O)OCc2ccccc2)=C1C` (stereo unspecified), the inhibition was -0.725%.

Turning to `CSCCC(NC(=O)COc1ccccc1)C(=O)N1CCN(c2cccc(C(F)(F)F)c2)CC1` (stereo unspecified), the inhibition is 46.4%.

For `CCN(CC)CCCC(C)n1c2nc(=O)[nH]c(=O)c-2nc2cc(Cl)ccc21` (stereo unspecified), the inhibition was -9.23%.

For `COCC(=O)N(C)[C@H]1C[C@H]2c3cc(Oc4ccccc4C)ccc3CCN2C(=O)[C@H]1[C@H](C)O`, the inhibition was -8.3%.

On to `CC(=O)Nc1ccc(S(=O)(=O)Nc2ccc(N3CCCCC3)cc2)cc1`, for which the inhibition was 26.6%.

Regarding `Oc1ccc(Br)cc1/C=N/Nc1ccccn1`, the inhibition was 107% (active).

For the compound `O=C(Nc1ccccc1Cl)O/N=C(/c1ccccc1)c1ccccn1`, the inhibition is 9.66%.

With `O=C(Nc1c(Br)cc2c(c1Br)Cc1cc([N+](=O)[O-])ccc1-2)C(Cl)Cl`, the inhibition was -28.5%.

`CCS(=O)(=O)Nc1cccc(-c2cc(-c3ccccc3)c3cc(C)ccc3n2)c1`: the inhibition was 102% (active).

Regarding `CCOc1ccc(NC(=O)c2nc(SCC)ncc2Cl)cc1`, the inhibition was 15.7%.

Turning to `Cc1nnsc1C(=O)N/N=C/c1ccccc1Cl`, the inhibition is 1.6%.

On to `CC(C)Cn1cnc2c(SCc3ccc(Cl)cc3)nc(N)nc21`, for which the inhibition was 12.6%.

With `CCN(C(=O)C1CCCN(c2nc(-c3ccc(OC)cc3)no2)C1)c1ccc(OC)cc1` (stereo unspecified), the inhibition is 103% (active).

On to `COc1ccc(Nc2ccc3ccccc3c2)cc1`, for which the inhibition is -39%.

Turning to `O=C(CSc1ccc(-c2ccccn2)nn1)Nc1ccccc1`, the inhibition is 119% (active).

`COC(=O)Cn1cc(/C=C/[N+](=O)[O-])c2ccccc21`: the inhibition is -17%.

Turning to `Oc1c(CN2CCCC2)cc(COCc2ccccc2)c2cccnc12`, the inhibition was 16.4%.

On to `COc1ccc2sc(-c3ccc(N(C)C)cc3)c(-c3ccc4cc[nH]c4c3)c2c1`, for which the inhibition is -6.56%.

Turning to `CCOC(=O)c1ccc(N2C(=O)CC(N3CCN(C(=O)c4ccccc4)CC3)C2=O)cc1` (stereo unspecified), the inhibition is 18.7%.

Take `C[C@@H]1C[C@@H]2O[C@H]2/C=C\C=C\C(=O)Cc2c(Cl)c(O)cc(O)c2C(=O)O1`: the inhibition is 95% (active).

On to `Cc1cccc(C=CC(=O)c2ccc(Cl)cc2)c1`, for which the inhibition was 5.15%.

On to `CSc1nnc(NC(=O)c2nc(S(=O)(=O)Cc3ccc(C)cc3)ncc2Cl)s1`, for which the inhibition is 11.8%.

In the case of `Cc1cccc(NC(=O)c2nc(S(=O)(=O)Cc3ccccc3)ncc2Cl)c1`, the inhibition was 98.3% (active).

Regarding `CN(C)S(=O)(=O)Oc1ccccc1C(=O)Nc1ccccc1Cl`, the inhibition is 15.5%.

For the compound `Cc1nn(-c2ncccn2)c2c1C(=O)CC(C)(C)C2Br` (stereo unspecified), the inhibition was -6.87%.

For the compound `O=[N+]([O-])c1ccc(NS(=O)(=O)c2ccccc2)c(Cl)c1`, the inhibition is -12%.

Consider `O=S(=O)(NC1CCCCC1N1CCCCC1)c1ccc(Cl)cc1` (stereo unspecified), for which the inhibition is -25%.

As to `CCc1ccc(C(=O)C(C)OC(=O)CN2C(=O)NC3(CCCC3)C2=O)cc1` (stereo unspecified), the inhibition was -1.32%.

`COc1cc(/C=N/O)cc(Br)c1OCc1cccc(Cl)c1`: the inhibition is 121% (active).

`COC(=O)CC(CC(=O)OC)n1cccc1`: the inhibition was 10.4%.

Take `CCOC(=O)c1ccc(N2C(=O)CC(N3CCC(C(=O)OCC)CC3)C2=O)cc1` (stereo unspecified): the inhibition was 94.1% (active).

`C/C(=N\NC(=O)Cc1ccc(Cl)cc1)c1ccccn1`: the inhibition is -4.85%.

With `CCCCN(CCCC)CCC(O)c1cc2c(Cl)cc(Cl)cc2c2cc(C(F)(F)F)ccc12` (stereo unspecified), the inhibition was 110% (active).

On to `CN(C(=O)c1cccc(NC(=O)Cc2ccc(NC(=O)C3CCCN(C(=O)C4CCCC4)C3)cc2)c1)C1CCC1` (stereo unspecified), for which the inhibition was 3.19%.

With `O=S(=O)(Nc1ccc2ccccc2c1)N1CCCCC1`, the inhibition was 2.41%.

Take `CC1(C)N=C(N)NC(Nc2ccc(Cl)cc2)=N1`: the inhibition is 7.88%.

As to `CCCCNC(=O)C(C)N(CCN(C)C)C(=O)CCCN1C(=O)NC(c2ccc(Cl)cc2)C(C(=O)OCc2ccccc2)=C1C` (stereo unspecified), the inhibition was -3.34%.
